TDP1 cell noCPT: qHTS for Inhibitors of human tyrosyl-DNA phosphodiesterase 1 (TDP1): qHTS in cells in absence of CPT; DT40 Tdp1-/- hTDP1 cells, no CPT, ATP luminescence, 48 h; Potency, µM (series often up to 46.2 µM), for inactives: at the top dose activity change, negative = growth inhibition, usual class: inhibitors; hit rate 15% among 420,000; AID 686978, 2013; note: potency is the fitted concentration of half-maximal effect; nearly all actives have a fitted effect of over 55% in size
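Chicken DT40 Tdp1-/- cells stably complemented with human TDP1 were seeded at 400 cells/well with DMSO in place of 20 nM camptothecin. After compound pinning, cells grew at least 48 hr at 37 °C; viability read by CellTiter-Glo luminescence.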
HT1080-NT tox: qHTS for induction of synthetic lethality in tumor cells producing 2HG: qHTS for the HT-1080-NT fibrosarcoma cell line; HT-1080-NT fibrosarcoma viability, CellTiter-Glo ATP luminescence, 48 h; Potency, µM (series often up to 46.1 µM), for inactives: top-dose activity, negative = less viability, actives largely listed as cytotoxic; hit rate 1.6% among 360,000;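 note: NT is the 2HG producing partner of a matched IDH1 knockdown line; potency is the fitted concentration of half-maximal effect; 0% = DMSO-treated cells and -100% = media-only wells without cells; nearly all actives have a fitted effect of over 55% in size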
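Toxicity toward the 2HG-producing NT line was scored as %Activity, normalised to DMSO and no-cell wells, from CellTiter-Glo luminescence after 48 hours' treatment.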
DT40 TDP1 CPT: qHTS for Inhibitors of human tyrosyl-DNA phosphodiesterase 1 (TDP1): qHTS in cells in presence of CPT. chicken DT40 Tdp1-/-;hTDP1 cells + 20 nM CPT, ATP luminescence, 48 h. Potency, µM (top dose mostly 46.2 µM), for inactives: at the highest dose activity change, negative = growth inhibition, usual class: inhibitors. hit rate 12% among 420,000; note: potency is the fitted concentration of half-maximal effect; nearly all actives have a fitted effect of over 55% in size
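Chicken DT40 Tdp1-/- cells complemented with human TDP1, 400 cells/well, exposed to compounds plus 20 nM camptothecin for at least 48 h at 37 C; viability read as ATP content by CellTiter-Glo luminescence.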
HT1080 IDH1KD tx: qHTS for induction of synthetic lethality in tumor cells producing 2HG: qHTS for the HT-1080-IDH1KD cell line; hit rate 2% among 360,000; HT-1080 IDH1 knockdown viability, ATP luminescence, 48 h; AID 686971, 2013; Potency, µM (doses to about 46.1 µM), for inactives: at the highest dose activity, negative = toxicity, hits mostly cytotoxic;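 note: potency is the fitted concentration of half-maximal effect; 0% = DMSO wells and -100% = cell-free medium wells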
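In this qHTS, HT-1080 cells depleted of IDH1 are exposed for 48 h at 37 °C to compound titrations. Toxicity is scored from CellTiter-Glo luminescence, with DMSO as full viability and medium alone as none.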
IL-1B inflam inh: qHTS for Inhibitors of Inflammasome Signaling: IL-1-beta AlphaLISA Primary Screen | hit rate 4.7% among 360,000 | AID 743279, 2014 | activity change, % at 57.5 µM | THP-1 LPS/ATP IL-1B secretion, AlphaLISA, 16 h; hits give low values; in the data active = activity change below about -50%; inconclusive = mostly about -30% to -49%
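Secreted IL-1B measured by AlphaLISA bead assay after 16 h compound exposure of THP-1 cells; compounds (final up to 57.5 uM) added 1 h before LPS (250 ng/mL) and ATP (1.25 mM) stimulation; lower signal means less secretion.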
ALOX12 inh: Primary qHTS assay for inhibitors of human arachidonate 12S-lipoxygenase (ALOX12): Round 2 | Polyunsaturated fatty acid lipoxygenase ALOX12 (Homo sapiens), P18054 | purified 12hLO, xylenol orange hydroperoxide absorbance | Potency, µM (highest dose often 108 µM), for inactives: at the top dose activity change, negative = inhibition, hits mostly inhibitors | hit rate 1.1% among 580,000 | AID 1671190, 2021; note: potency is the fitted concentration of half-maximal effect
Target sequence (P18054 whole entry, looked up): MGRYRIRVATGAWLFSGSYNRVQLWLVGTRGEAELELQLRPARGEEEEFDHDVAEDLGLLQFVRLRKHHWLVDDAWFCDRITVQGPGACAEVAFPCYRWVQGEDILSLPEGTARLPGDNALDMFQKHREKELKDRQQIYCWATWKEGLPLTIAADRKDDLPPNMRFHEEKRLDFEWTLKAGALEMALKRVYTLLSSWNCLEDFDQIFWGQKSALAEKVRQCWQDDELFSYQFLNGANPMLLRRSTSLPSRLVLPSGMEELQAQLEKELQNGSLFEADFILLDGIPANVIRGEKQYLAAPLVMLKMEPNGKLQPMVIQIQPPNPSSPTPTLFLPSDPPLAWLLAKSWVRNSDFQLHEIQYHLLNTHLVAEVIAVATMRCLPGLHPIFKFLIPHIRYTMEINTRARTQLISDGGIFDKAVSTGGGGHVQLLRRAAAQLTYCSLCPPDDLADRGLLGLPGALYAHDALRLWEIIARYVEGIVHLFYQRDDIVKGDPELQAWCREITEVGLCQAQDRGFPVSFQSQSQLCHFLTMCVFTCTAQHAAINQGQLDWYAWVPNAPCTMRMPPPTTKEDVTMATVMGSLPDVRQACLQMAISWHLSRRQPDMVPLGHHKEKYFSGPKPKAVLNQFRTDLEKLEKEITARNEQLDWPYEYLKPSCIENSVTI
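Purified human 12hLO at 150 nM in 25 mM Hepes, 0.01% Triton X-100, pH 7.0, preincubated 15 min at room temperature with compound. Reaction started with 40 uM arachidonic acid, 30 min at room temperature. Hydroperoxide measured by Fe-xylenol orange, 573/405 nm absorbance ratio.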
Numbers without * were called inactive; ? = inconclusive; . = no result given; [ ] = dose if it differs, or a comment. Shown is part of a subset that was picked to be rich in hits. Unless noted, calls come from the whole dose curve; as a rule, active = well fitted curve in the direction sought with a large enough effect; inconclusive = small, poorly fitted or top-dose-only effect, or another doubt; inactive = no such curve, though single readings can be large; an effect the other way counts as inactive or inconclusive. Unless noted, % is set by controls: 0 for no effect and ±100 for the full control effect.

SMILES | TDP1 cell noCPT | HT1080-NT tox | DT40 TDP1 CPT | HT1080 IDH1KD tx | IL-1B inflam inh | ALOX12 inh
Clc1ccc(C2[C@H]3CN(Cc4cccnc4)[C@H](c4ccccc4)C34CC2(c2ccccc2)C4)cn1 (some centres undefined) | ? | -28% | ? | -27% | 42 | -12%
CC(C)n1nccc1N(Cc1ccc(Br)cc1)S(=O)(=O)c1ccccc1 | ? | ? | 23µM* | ? | ? | -11%
O=C1N=C(N2CCCCC2)S/C1=C\c1ccc(Cl)cc1 | ? | 14% | ? | 6% | 0 | ?
O=C1CO[C@H]2CCN(Cc3ccccc3O)CC[C@@H]2N1Cc1ccccc1 | . | . | . | . | . | 18%[176 µM]
Cc1ccc(S(=O)(=O)N2CCC(=O)N(C(COCc3ccc(Cl)cc3)Cc3ccccc3)CC2)cc1 (centres undefined) | 16µM* | 2% | ? | 1% | 6 | -8%
Cc1nc(-n2nc(C)c(Cc3ccc4c(c3)OCO4)c2C)sc1C(=O)Nc1cccc(Cl)c1 | 16µM* | . | ? | . | . | -16%
CCCCN1CC(COCc2ccccc2)Oc2cccc(N3CCCC3)c2S1(=O)=O (centres undefined) | 16µM* | -1% | ? | -1% | 15 | -10%
CCCCCn1c(CNC(=O)c2cccs2)nc2ccccc21 | ? | 13µM* | ? | 8%[9.24 µM] | -54* | -3%
CCn1c(/C=C2\C(=O)N(C)c3ccccc32)nc2ccccc2c1=O | ? | -3% | ? | -2% | 1 | -4%
CCc1nnc(NC(=O)CSc2ccc(-c3nc4ccccc4[nH]3)cn2)s1 | -25% | ? | -14% | -21% | 14 | ?
CCc1nc2c(OCCOc3ccccc3)cccn2c1N(C)C(=O)c1ccc(C)cc1 | ? | -14% | ? | -16% | 0 | -9%
Cc1nc2c(c(C)nn2-c2ccccc2)c(C)c1CCC(=O)Nc1ccccc1 | -22% | . | -11% | . | . | -2%
COc1cccc(-c2c(C(=O)N/N=C/c3ccsc3)nnn2-c2nonc2N)c1 | -9% | 3% | -2% | -5% | -8 | 10%
CC(=O)Nc1ccc(NC(=O)CSc2nc(C)nc3sc(C)c(C)c23)cc1 | ? | -8% | 1% | 15% | -26 | 0%
COc1ccc(-c2nnc(-c3ccccc3O)o2)cc1 | 10µM* | ? | ? | -9% | 23 | 1%
NC(N)=NCC(O)CN(c1ccccc1)c1ccccc1 (centres undefined) | 15µM* | -18% | ? | -11% | -82* | ?
Cc1ccc(C2(C)NC(=O)N(CC(=O)Nc3ccc4c(c3)CCC4)C2=O)cc1 (centres undefined) | -23% | 2%[9.24 µM] | ? | 0% | -25 | 22%
CC1CCN(C(C)C(=O)Nc2cc(S(=O)(=O)N3CCCCC3)ccc2Cl)CC1 (centres undefined) | ? | 0% | ? | 6% | -17 | -29%
CCOC(=O)c1c(-c2ccccc2)oc2ccc(OCC)cc12 | 1% | 0% | 11% | 4% | -25 | -10%
COc1cccc(CN(C)C(=O)COc2ccc(C(=O)c3ccc(Cl)cc3)cc2)c1OC | 23µM* | ? | ? | ? | 7 | 11%
O=C(COc1ccccc1/C=C\c1[nH]c(=O)[nH]c(=O)c1[N+](=O)[O-])Nc1ccccc1 | -12% | 0% | -4% | 10% | -14 | ?
CCCCc1cc(=O)oc2cc(OC(C)C(=O)NCc3cccnc3)c(Cl)cc12 (centres undefined) | . | . | . | . | . | 2%
CCOc1ccc(CCn2c(-c3ccco3)nc3ccccc3c2=O)cc1OCC | 0.82µM* | ? | 1.3µM* | 3.5µM* | -57* | -9%
CCc1noc(C)c1C(=O)Nc1nc(-c2ccc(OC)cc2)cs1 | 13µM* | -9% | ? | -17% | 32 | -17%
CCCOc1ccc(C(=O)CCN2CCN(C(=O)OCC)CC2)cc1 | 5.2µM* | ? | 2.3µM* | ? | 0 | -21%
